Drawing on PubChem BioAssay AID2796 (The Scripps Research Institute Molecular Screening Center, 2010), this text covers activation for 94 compounds.

Screen size: about 320,000 compounds; about 8,000 (2.5%) were called active. The list comes from a sample in which actives are over-represented; it also holds similar structures and randomly drawn compounds. Unmarked numbers belong to inactive results. Cut-off read from the data, not from the text of the source: active = activation above about 47%; inactive = the rest.

The target of the assay is Aryl hydrocarbon receptor (Homo sapiens) (UniProt P35869). Nature of the assay: AHR activators, primary screen, cell-based, luminescence, luciferase reporter, human (AID 2796).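 Note: 0% = vehicle wells and 100% = reference agonist.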 To be noted: AHR-responsive luciferase reporter cells, at 5 µM, hits give high values. Background: Reporter assays use an easily measured gene product as a stand-in for the process of interest.
Sequence of Aryl hydrocarbon receptor (Homo sapiens) (P35869 whole entry, looked up): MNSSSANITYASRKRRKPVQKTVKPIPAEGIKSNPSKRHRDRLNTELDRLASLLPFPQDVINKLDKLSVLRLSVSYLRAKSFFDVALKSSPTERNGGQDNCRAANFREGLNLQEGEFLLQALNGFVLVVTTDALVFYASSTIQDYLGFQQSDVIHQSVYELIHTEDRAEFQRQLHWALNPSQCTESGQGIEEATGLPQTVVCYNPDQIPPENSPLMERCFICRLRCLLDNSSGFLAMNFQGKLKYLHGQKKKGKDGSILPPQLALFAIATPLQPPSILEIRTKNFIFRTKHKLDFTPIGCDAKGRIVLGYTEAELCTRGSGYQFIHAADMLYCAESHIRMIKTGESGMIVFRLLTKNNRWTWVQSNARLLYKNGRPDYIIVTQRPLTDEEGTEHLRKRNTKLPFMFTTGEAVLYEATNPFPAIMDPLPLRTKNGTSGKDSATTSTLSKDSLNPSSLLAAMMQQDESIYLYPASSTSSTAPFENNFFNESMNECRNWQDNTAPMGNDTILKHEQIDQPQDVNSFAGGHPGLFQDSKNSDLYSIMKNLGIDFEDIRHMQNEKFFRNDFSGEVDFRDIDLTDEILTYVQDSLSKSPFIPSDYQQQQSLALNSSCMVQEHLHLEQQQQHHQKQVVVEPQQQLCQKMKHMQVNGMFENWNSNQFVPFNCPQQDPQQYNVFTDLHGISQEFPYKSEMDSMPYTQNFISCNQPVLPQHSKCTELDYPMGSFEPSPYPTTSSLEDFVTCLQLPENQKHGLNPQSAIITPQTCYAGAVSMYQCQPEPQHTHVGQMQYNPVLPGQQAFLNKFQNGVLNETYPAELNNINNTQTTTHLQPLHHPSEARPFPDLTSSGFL
For the compound `Cn1c(S(=O)(=O)O)nc2ccccc21`, the activation was 3.28%.
With `COCc1cc(C)nc(Nc2cc(C)ccc2C)c1C#N`, the activation is 52.2% (active).
As for `COc1cccc(-c2nc3cc(C)ccc3o2)c1`, the activation was 83.1% (active).
In the case of `COc1ccc2sc(-c3ccc(N(C)C)cc3)c(-c3ccc4cc[nH]c4c3)c2c1`, the activation was 22.1%.
For the compound `Cn1cccc1C(=O)NC(=O)COC(=O)Cc1coc2ccc3ccccc3c12`, the activation is 16.2%.
As for `Cc1nc(SCC(=O)N2CCc3ccccc3C2)c2c(C)c(C)sc2n1`, the activation was 3.83%.
Turning to `O=C(Nc1ccc2oc(-c3ccc4ccccc4c3)nc2c1)c1cccs1`, the activation is 33.5%.
The same measure for `COc1cccc(-c2nn(C)c3sc(C(=O)N4CCN(c5ccccc5)CC4)cc23)c1`: 9.25%; for `Cc1ccc(C2(C(F)(F)F)N=C3Sc4cc(C)cc(C)c4N3C(=O)N2)cc1` (centres undefined): 70.8% (active); for `CCOc1ccc(/C=N/NC(=O)C(C)Sc2ccccn2)cc1OCC` (centres undefined): 4.44%.
The value for `CCOC(=O)c1[nH]c2ccc(OC)cc2c1NC(=O)CCN1CCN(Cc2ccccc2)CC1` was 4.33%.
The same measure for `CCc1ccc(CNC(=O)CCc2nc(-c3cccs3)no2)cc1`: 4.73%.
For the compound `COC(C[C@@H]1O[C@@H]1C(=O)[C@H](C)OCc1ccccc1)OC`, the activation is -0.2%.
The value for `O=C(Nn1c(-c2ccc(Cl)cc2)nc2ccccc2c1=O)c1cccnc1Cl` was 104% (active).
`Cc1sc2ncnc(Sc3nc4ccccc4s3)c2c1C`: the activation is 47.2% (active).
The value for `CCN(c1ccccc1)S(=O)(=O)c1ccc2[nH]c(=O)[nH]c2c1` was 7.41%.
Take `COc1ccc(Nc2nc(N)nc(CSC(=S)N3CCC(C)CC3)n2)cc1`: the activation is 25.5%.
As to `O=C(CN1C(=O)NC(Cc2c[nH]c3ccccc23)C1=O)Nc1ccccc1C(F)(F)F` (centres undefined), the activation was -0.64%.
With `CC(C)(C)Oc1ccccc1Nc1nc(NCCO)nc(N2CCCC2)n1`, the activation was 53.9% (active).
The same measure for `COc1cc(NC(=O)c2cc([N+](=O)[O-])ccc2Br)ccc1NC(=O)c1ccco1`: -4.72%; for `COc1cccc(OC)c1C(=O)Nc1nnc(C(C)C)s1`: 15.7%; for `O=C(CCN1C(=O)[C@H]2CC=CC[C@H]2C1=O)NCc1nc(-c2ccccc2)no1`: 1.79%.
The same measure for `COc1ccc(-n2nc(C(=O)NCC(=O)N3CCN(c4ccccc4OC)CC3)c3ccccc3c2=O)c(OC)c1`: 3.01%.
The same measure for `Oc1[nH]c2ccc(Br)cc2c1N=Nc1nn[nH]n1`: 16.2%; for `Nc1ccc(S(=O)(=O)Nc2nccc(/C=C/c3ccc(Br)s3)n2)cc1`: -1.58%; for `Cc1cc2nc3n(c2cc1C)CC1CC(C(=O)NCCC(C)C)N(C)C31` (centres undefined): 2.06%.
As for `OC(COc1ccc(CN2CCSCC2)cc1)CN1CCCCC1` (centres undefined), the activation is -1.38%.
The value for `Cc1ccc(Nc2nnc(SCC(=O)c3cc4ccccc4o3)s2)cc1C` was 52.8% (active).
The value for `CCc1ccccc1N(CC(=O)NCC1CCCO1)C(=O)CCC(=O)Nc1nccs1` (centres undefined) was -2.18%; that for `NC(=O)c1c(NC(=O)CSc2nnc(-c3ccco3)n2N)sc2c1CCCC2` was 19.8%; that for `O=c1ccnc(Nc2ccc(Cl)cc2)[nH]1` was 2.65%.
Turning to `COc1ccc(N2CCN(S(=O)(=O)c3cc4c5c(c3)C(C)C(=O)N5CCC4)CC2)cc1` (centres undefined), the activation was -1.29%.
The value for `COc1ccc(CN2CCC(n3nccc3NC(=O)CCCc3ccccc3)CC2)cc1C` was -8.72%; that for `O=C(N/N=C/c1c[nH]c2ccccc12)c1ccccc1O` was 19%; that for `Cc1ccc(SCC2=NNC(=O)C2)cc1` was -1.28%.
Turning to `O=C(Nc1cccc(Cl)c1)C1CCCN(c2cnccn2)C1` (centres undefined), the activation is 82.4% (active).
In the case of `COc1ccc(OC)c(-c2csc(-c3cccs3)n2)c1`, the activation was 121% (active).
The value for `Cc1ccc(Sc2cc(N3CCOCC3)nc(-c3ccccc3)n2)cc1` was 3.2%.
As for `CCOCCCN(C)C1CCN(C(=O)c2oc3ccccc3c2NC(=O)COc2cccc(C)c2)CC1`, the activation was -0.33%.
In the case of `CCCCSc1nnc(-c2ccc(C)cc2)o1`, the activation is -1.09%.
The same measure for `COc1cccc(C(=O)Nc2nc3ccc(S(C)(=O)=O)cc3s2)c1`: 7.38%; for `COc1cc(OC)c(C(=O)NCc2ccc3c(c2)OCO3)cc1OC`: 14%; for `COc1cccc(OCc2cc(/C=N/NC(=O)c3nc(Cl)c(Cl)c(N)c3Cl)ccc2OC)c1`: 73.8% (active).
The same measure for `CC1CCCCN1C(=O)CCS(=O)(=O)Cc1ccccc1` (centres undefined): -0.28%.
The same measure for `O=C(/C=C/Sc1ncn[nH]1)c1ccc(Cl)cc1`: 0.35%.
`Cc1ccc(S(=O)(=O)N(C)c2ccc(OCC(=O)OCC(=O)N(CC#N)c3ccccc3)cc2)cc1`: the activation is -1.55%.
The value for `O=C1/C(=C/c2ccc3c(c2)OCO3)Oc2cc(OCC(=O)N3CC(O)C[C@H]3C(=O)O)ccc21` (some centres undefined) was 0.62%.
In the case of `CN(C)CCN(C(=O)C1CCCCC1)c1nc2cc3c(cc2s1)OCO3`, the activation was 4.17%.
As to `CCc1ccccc1N(CC(=O)N1CCN(c2ccccc2F)CC1)S(C)(=O)=O`, the activation is -0.81%.
The same measure for `Cn1ncc(Br)c1C(=O)NC1CCCC1`: -3.04%; for `O=C(CCCCn1c(=O)[nH]c2ccccc2c1=O)NCc1ccc2c(c1)OCO2`: 79.9% (active).
The value for `CCOc1ccc(CN2CCN(Cc3ccon3)CC2CCO)cc1` (centres undefined) was 7.62%.
As to `COc1cccc(/C=C/C(=O)Nc2ccc3c(c2)OCCO3)c1`, the activation is -3.92%.
The value for `O=C(Nc1cccnc1)c1cc([N+](=O)[O-])ccc1Cl` was 0.88%.
The same measure for `COc1ccccc1NC(=O)c1c(Br)cnn1C`: 57.9% (active); for `COc1cc(/C=C/C(=O)OCC(=O)NC2CC2)cc(OC)c1OC`: 1.12%.
The value for `CCCc1cc(=O)[nH]c(SCC(=O)N2C(C)CCCC2C)n1` (centres undefined) was 0.47%; that for `CCCN(CCc1ccccc1)C1CCc2c(O)cccc2C1` (centres undefined) was 3.78%; that for `CC(C)(C)c1cc(C(=O)NCc2cccnc2)ccn1` was 5.21%.
Take `COc1ccc(C2=Nc3cc(C)ccc3OC2)cc1`: the activation is 30.2%.
The same measure for `c1ccc2c(c1)CCc1snnc1-2`: 2.81%; for `O=C(CNC(=O)c1cc(=O)[nH]c2ccccc12)Nc1ccc(F)c(F)c1`: 70.8% (active).
The value for `CN(C)c1ccnc(Nc2ccc(F)cc2)c1C#N` was 10.8%; that for `Cc1cc(=O)oc2c(C(=O)c3ccccc3)c(OCC(N)=O)ccc12` was 3.98%; that for `Cc1cc(C)c(S(=O)(=O)c2ccccc2)c(OC(=O)c2c(F)cccc2Cl)n1` was -0.47%.
`CCOc1ccc(CN2CCN(CCCc3ccccc3)C(CCO)C2)cc1` (centres undefined): the activation was 0.01%.
Take `c1ccc(-c2cn3c(n2)CCc2ccc4cccnc4c2-3)cc1`: the activation was 64% (active).
The value for `CCOc1ccccc1NC(=O)CCS(=O)(=O)c1cccc2nsnc12` was 11.7%; that for `O=C(CCc1nc(-c2ccccc2)no1)Nc1cccc(C(=O)NC2CC2)c1` was 0.82%; that for `CCOc1ccccc1C1NC(=O)NC(C)=C1C(=O)OCc1ccco1` (centres undefined) was -1.31%.
For the compound `CN(CCN1CCOCC1)Cc1nc(-c2ccc3c(c2)OCO3)no1`, the activation was 10.5%.
The same measure for `CCCN1C(=O)C(NC(C)=O)c2cc(OC)ccc21` (centres undefined): 0.18%.
Regarding `Cn1c(-c2ccc(C(=O)c3ccccc3)s2)nc2ccccc21`, the activation was -15%.
`COC(=O)C1=C(C)N(c2ccc(C)cc2)/C(=C/c2ccc(O)cc2)C1=O`: the activation is 2.06%.
The value for `CC(C)OCCCNC(=S)N1CCC(C(=O)c2ccc3c(c2)OCCO3)CC1` was 1.57%; that for `COc1ccc(S(=O)(=O)NC(C)C(=O)NCc2ccncc2)cc1Cl` (centres undefined) was -0.4%.
The value for `O=C(Cc1ccc(F)cc1)N/N=C/c1ccc2c(c1)OCO2` was 42%; that for `O=C(NNC(=S)NC(=O)c1cn(-c2ccccc2)nc1-c1ccccc1)c1ccncc1` was 12.3%.
The same measure for `Cc1nnc2n1N=C(c1ccccc1)CS2`: 1.52%.
For `CN(CCc1ccccc1)C(=O)c1cccc(NC(=O)Cc2ccc([N+](=O)[O-])cc2)c1`, the activation is -0.06%.
`COCCNC(=S)N/N=C/c1c(C)[nH]c2ccccc12`: the activation is 47.6% (active).
As to `Cc1nn(-c2ccccc2)c(NC(=O)c2cccs2)c(-c2ccc(Cl)cc2)c1=O`, the activation is 0.87%.
The value for `Cc1cc(=O)[nH]c(N/N=C/c2ccc3c(c2)OCCO3)n1` was 14.6%.
On to `c1ccc2[nH]c(-c3nc4ccccc4[nH]3)nc2c1`, for which the activation was 71.2% (active).
The same measure for `O=C(CN1CCN(S(=O)(=O)c2ccc(Cl)s2)CC1)NCc1ccc(Cl)cc1`: -0.6%; for `C/C=C/C(=O)OCC(=O)Nc1ccc(F)cc1Cl`: 0.16%; for `CCN(CC(=O)Nc1ccccc1C(F)(F)F)C(=O)C1CCN(C(=O)Nc2ccccc2)CC1`: 0.13%.
The same measure for `COc1ccc2ccn(C)c2c1`: 5.22%.
The same measure for `O=C(CSC1=NCCS1)Nc1nc(-c2ccccc2)cs1`: 18.4%; for `O=C(N/N=C/c1c[nH]c2ccccc12)c1cc2ccccc2o1`: 99% (active).
Take `COc1ccc(C(CNC(=O)c2cccc(S(=O)(=O)Nc3ccccc3Cl)c2)N2CCOCC2)cc1` (centres undefined): the activation was 8.55%.
In the case of `Cc1ccc2[nH]c(=O)c(CN(CCCN(C)C)C(=O)Nc3cccc(Cl)c3)cc2c1`, the activation was 0.48%.
For the compound `Cc1cccc(OCC(O)CN2CCN(CCN3C(=O)c4cccc5cccc(c45)C3=O)CC2)c1C` (centres undefined), the activation was 1.57%.
The value for `CC1CCN(Cc2nc(-c3ccc(Cl)cc3)no2)CC1` was -0.15%.
